Several values for one entry are separate records, joined by “and”; a condition that tells them apart may be missing. Identical values can stand only once. Results filed as inconclusive are left out. Activity calls are given as the source filed them. Calls come from the whole dose curve; as a rule, active = well fitted curve in the direction sought with a large enough effect; inconclusive = small, poorly fitted or top-dose-only effect, or another doubt; inactive = no such curve, though single readings can be large; an effect the other way counts as inactive or inconclusive.
Key:
[1] = Quantitative highthroughput screen to assess conditional lethalithy of P12 Ichikawa cells grown in RPMI1640 with dialyzed fetal bovine serum (RPMI+ds) (AID 1963880); details: Potency: P12-Ichikawa viability; note: nearly all actives have a fitted effect of over 35% in size;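 for viability: 100% = DMSO wells and 0% = empty wells on each plate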
Outline: (§1)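 Each medium arm—HPLM with 10% dialyzed FBS, or RPMI1640 with 5 mM glucose and 10% untreated or dialyzed FBS—was screened against an 11-point, 3-fold compound titration for 48 h at 37 °C, with CellTiter-Glo luminescence as endpoint.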

[2] = Quantitative highthroughput screen to assess conditional lethalithy of P12 Ichikawa cells grown in RPMI1640 with untreated serum (RPMI+s) (AID 1963881); details: Potency: viability; note: nearly all actives have a fitted effect of over 35% in size;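 for viability: series mostly up to about 46 µM; 100% = DMSO wells and 0% = empty wells without cells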
Outline: as §1

[3] = Quantitative highthroughput screen to assess conditional lethalithy of SEM cells grown in Human Plasma-Like Medium with dialyzed fetal bovine serum (HPLM+ds) (AID 1963882); note: nearly all actives have a fitted effect of over 35% in size; for viability: series mostly up to about 46 µM
Outline: as §1

[4] = Quantitative highthroughput screen to assess conditional lethalithy of SEM cells grown in RPMI1640 with dialyzed fetal bovine serum (RPMI+ds) (AID 1963884); note: nearly all actives have a fitted effect of over 35% in size;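 for viability: series mostly up to about 46 µM; 100% = DMSO control wells and 0% = empty wells without cells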
Outline: as §1

[5] = Quantitative highthroughput screen to assess conditional lethalithy of P12 Ichikawa cells grown in Human Plasma-Like Medium with dialyzed fetal bovine serum (HPLM+ds) (AID 1963879); details: Potency: viability; note: nearly all actives have a fitted effect of over 35% in size; for viability: series mostly up to about 46 µM
Outline: as §1

[6] = Quantitative highthroughput screen to assess conditional lethalithy of SEM cells grown in RPMI1640 with unreated serum (RPMI+s) (AID 1963883); note: nearly all actives have a fitted effect of over 35% in size;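 for viability: 100% = DMSO wells and 0% = empty wells without cells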
Outline: as §1

[7] = Cellular viability qHTS for adrenocortical cancer (ACC) cell line SW-13 (AID 1963989); details: SW-13 ACC cells viability, CellTiter-Glo, 48 h; activity (max response): hits give low values; note: nearly all actives have a fitted effect of over 65% in size;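 for activity (max response): cells grown in serum-free medium with ITS supplement; % is set by controls: 0 for no effect and ±100 for the full control effect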
Outline: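 Compound titrations (up to 46 uM final, in DMSO) were applied to SW-13 cells for 48 h at 37C/5% CO2. Reading used CellTiter-Glo after 20 min at room temperature; fitted curves yielded IC50 and efficacy.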

[8] = Cellular viability qHTS for adrenocortical cancer (ACC) cell line NCI-H295R (AID 1963990); note: nearly all actives have a fitted effect of over 60% in size
Outline: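 Readout: CellTiter-Glo luminescence, 20 min RT. Exposure: 48 h, 37C/5% CO2. Cells: NCI-H295R, ITS-DMEM serum-free. Range: up to 46 uM. Analysis: 4PL fit, IC50 plus efficacy.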
Potency is the fitted concentration of half-maximal effect.

Cc1onc(-c2ccccc2)c1C(=O)N[C@@H]1C(=O)N2[C@@H](C(=O)O)C(C)(C)S[C@@H]12
active: Potency [1] 1050 nM | Potency [2] 1320 nM
inactive: Potency [3] | Potency [4]

COc1ccc(Cc2nccc3cc(OC)c(OC)cc23)cc1OC
inactive: Potency [5] | Potency [2] | Potency [3]

O=c1cc(-c2ccc(O)cc2)oc2cc(O)cc(O)c12
inactive: Potency [5] | Potency [2] | Potency [3] | Potency [6] | activity (max response) [7] -18.3% | Potency [8]

COc1cc2c(cc1OC)[C@@H]1Cc3ccc(OC)c(OC)c3CN1CC2
inactive: Potency [5] | Potency [1] | Potency [2] | Potency [6] | Potency [4]

COc1cc(CNC(=O)CCCCC=CC(C)C)ccc1O
active: Potency [5] 332 nM | Potency [2] 833 nM | Potency [6] 526 nM

COc1cc(C(=O)NS(=O)(=O)c2ccccc2C)ccc1Cc1cn(C)c2ccc(NC(=O)OC3CCCC3)cc12
active: Potency [3] 20900 nM | Potency [8] 28.2 µM
inactive: Potency [5]

Cc1ccc(N(CC2=NCCN2)c2cccc(O)c2)cc1
inactive: Potency [5] | Potency [2] | Potency [6] | Potency [8]
active: Potency [7] 23.1 µM and 25.1 µM

CC[C@H](CC[C@@H](C)[C@H]1CC[C@H]2[C@@H]3CC=C4C[C@@H](O)CC[C@]4(C)[C@@H]3CC[C@]12C)C(C)C
inactive: Potency [1] | Potency [2] | Potency [3] | Potency [6] | Potency [4]

CC=C(C)C(=O)O[C@H]1C(C)=C[C@]23C(=O)[C@@H](C=C(CO)[C@@H](O)[C@]12O)[C@H]1[C@@H](C[C@H]3C)C1(C)C
inactive: Potency [5]
active: Potency [2] 6.6 nM

COc1nccc(-c2c(-c3ccc(F)cc3)ncn2C2CCNCC2)n1
inactive: Potency [5] | Potency [1] | Potency [2] | Potency [3] | activity (max response) [7] -17.6% | Potency [8]

Cc1c[nH]c(C=C2C(=O)Nc3ccccc32)c1CCC(=O)O
active: Potency [5] 2640 nM | Potency [3] 833 nM

CC1=C(C)C(=O)C(C(CCCCCC(=O)O)c2ccccc2)=C(C)C1=O (stereo unspecified)
active: Potency [2] 8330 nM
inactive: Potency [5] | activity (max response) [7] 0.763% and -13.4% | Potency [8]

COc1nccc(-c2c(-c3ccc(F)cc3)ncn2C2CCC(O)CC2)n1 (stereo unspecified)
inactive: Potency [5] | Potency [2] | activity (max response) [7] -14% | Potency [8]
active: Potency [6] 5260 nM

COc1ccc(Nc2cc(-c3cnc(N)nc3)nc(N3CCOCC3)n2)cn1
active: Potency [1] 2640 nM | Potency [2] 2350 nM | Potency [8] 2.24 µM

CCCCCN=C(N)NN=Cc1c[nH]c2ccc(OC)cc12
active: Potency [5] 13200 nM | Potency [1] 14800 nM | Potency [2] 13200 nM | Potency [6] 11800 nM

Cc1csc(-c2nnc(Nc3ccc(Oc4ncccc4-c4ccnc(N)n4)cc3)c3ccccc23)c1
active: Potency [5] 10.5 nM | Potency [6] 16.6 nM
inactive: activity (max response) [7] -17.7% | Potency [8]

CC[C@@]1([C@@H]2O[C@@H]([C@H]3O[C@@](O)(CO)[C@H](C)C[C@H]3C)C[C@H]2C)CC[C@H]([C@]2(C)CC[C@]3(C[C@H](O)[C@@H](C)[C@@H]([C@@H](C)[C@@H](OC)[C@H](C)C(=O)O)O3)O2)O1
active: Potency [1] 2290 nM | Potency [2] 1440 nM | Potency [3] 512 nM | Potency [6] 457 nM | Potency [4] 1150 nM | Potency [8] 0.715 µM

COc1cc2c(cc1O)CCC1C2CC[C@@]2(C)C1CC[C@@H]2O (stereo partly specified)
active: Potency [5] 1870 nM | Potency [2] 2640 nM

CO[C@@H]1[C@@H](O)[C@H](O)[C@@H](n2c3c(Cl)cccc3c3c4c(c5c6cccc(Cl)c6[nH]c5c32)C(=O)NC4=O)O[C@@H]1CO
active: Potency [5] 296 nM | Potency [1] 264 nM | Potency [3] 590 nM | Potency [6] 235 nM | Potency [4] 469 nM

CNc1nc(-c2ccc3c(N)n[nH]c3c2)cc(N2C[C@@H](C(=O)NC3CCCCC3)CC[C@@H]2C)n1
active: Potency [5] 23500 nM | Potency [2] 16600 nM | Potency [3] 16600 nM | Potency [6] 16600 nM | Potency [4] 18700 nM

Cc1nc(Nc2ncc(C(=O)Nc3c(C)cccc3Cl)s2)cc(N2CCN(CCO)CC2)n1
active: Potency [5] 1870 nM | Potency [8] 20.6 µM and 25.1 µM

C[C@@H](Oc1cc(-c2cnn(C3CCNCC3)c2)cnc1N)c1c(Cl)ccc(F)c1Cl
active: Potency [1] 18700 nM | Potency [2] 16600 nM | Potency [6] 9350 nM

CNC(=O)c1cccc(-c2ccc3c(N4CCOC[C@H]4C)nc(N4CCOC[C@H]4C)nc3n2)c1
active: Potency [5] 74.3 nM | Potency [3] 264 nM | Potency [6] 2640 nM | Potency [4] 469 nM

From PubChem BioAssay (NCATS)
